In PubChem BioAssay AID1159580 (chemical genetic matrix, 2015):
Among all 5,500 compounds or so, about 2,000 (36%) were called active. About 18% were inconclusive and are not listed. Cut-off read from the data, not from the text of the source: active = normalized growth mostly below about 0.91 (no sharp cut-off); inconclusive = no clear call, values can overlap the other calls; inactive = mostly above about 0.92. The list shows a part of the results.

Test: chemical genetic growth profiling, strain panel (AID 1159580);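 note: tested at 20 µM; growth read once vehicle control cultures reached saturation at 30 °C; 1 = growth at the plate median or of vehicle wells; lower values mean less growth of the strain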
Details: growth OD

Measured: normalized growth

O=C(O)CF
active: S. cerevisiae deletion strains, locus YOR184W, strain ser1, active compounds read low 0.872
inactive: S. cerevisiae deletion strains, locus YJR043C, strain POL32, active compounds read low 0.984 | S. cerevisiae deletion strains, locus YJR075W, strain HOC1, active compounds read low 0.992 | S. cerevisiae deletion strains, locus YKL009W, strain mrt4, active compounds read low 0.915 | S. cerevisiae deletion strains, locus YKL068W, active compounds read low 1.01 | S. cerevisiae deletion strains, locus YKL085W, strain MDH1 (second series), active compounds read low 1 | S. cerevisiae deletion strains, locus YKL085W, strain MDH1, active compounds read low 1 | S. cerevisiae deletion strains, locus YKL160W, strain elf1, active compounds read low 0.988 | S. cerevisiae deletion strains, locus YKL190W, strain CNB1, active compounds read low 1 | S. cerevisiae deletion strains, locus YKR001C, strain vps1, active compounds read low 0.976 | S. cerevisiae deletion strains, locus YKR026C, strain gcn3, active compounds read low 1.03 | S. cerevisiae deletion strains, locus YKR091W, strain srl3, active compounds read low 1.02 | S. cerevisiae deletion strains, locus YLL001W, strain dnm1, active compounds read low 1.02 | S. cerevisiae deletion strains, locus YLL026W, active compounds read low 1.01 | S. cerevisiae deletion strains, locus YLL041C, strain sdh2, active compounds read low 1.03 | S. cerevisiae deletion strains, locus YLR027C, strain aat2, active compounds read low 1.01 | S. cerevisiae deletion strains, locus YLR039C, strain RIC1, active compounds read low 0.997 | S. cerevisiae deletion strains, locus YLR058C, strain SHM2, active compounds read low 0.993 | S. cerevisiae deletion strains, locus YLR102C, strain apc9, active compounds read low 0.99 | S. cerevisiae deletion strains, locus YLR221C, strain rsa3, active compounds read low 1.03 | S. cerevisiae deletion strains, locus YLR258W, strain gsy2, active compounds read low 1.04 | S. cerevisiae deletion strains, locus YLR262C, strain YPT6 (second series), active compounds read low 1.04 | S. cerevisiae deletion strains, locus YLR262C, strain YPT6, active compounds read low 1.01 | S. cerevisiae deletion strains, locus YLR268W, strain sec22, active compounds read low 0.974 | S. cerevisiae deletion strains, locus YLR320W, strain mms22, active compounds read low 1.04 | S. cerevisiae deletion strains, locus YLR330W, strain CHS5, active compounds read low 0.991 | S. cerevisiae deletion strains, locus YLR342W, strain FKS1 (second series), active compounds read low 0.989 | S. cerevisiae deletion strains, locus YLR342W, strain FKS1, active compounds read low 1.02 | S. cerevisiae deletion strains, locus YLR357W, strain rsc2, active compounds read low 1.02 | S. cerevisiae deletion strains, locus YLR370C, strain arc18, active compounds read low 1.04 | S. cerevisiae deletion strains, locus YLR371W, strain rom2, active compounds read low 0.968 | S. cerevisiae deletion strains, locus YLR384C, strain iki3, active compounds read low 1.02 | S. cerevisiae deletion strains, locus YLR418C, strain cdc73, active compounds read low 1.04 | S. cerevisiae deletion strains, locus YML016C, strain PPZ1, active compounds read low 0.99 | S. cerevisiae deletion strains, locus YML032C, strain rad52, active compounds read low 0.947 | S. cerevisiae deletion strains, locus YML120C, strain ndi1, active compounds read low 1.04 | S. cerevisiae deletion strains, locus YML124C, strain tub3, active compounds read low 0.985 | S. cerevisiae deletion strains, locus YMR058W, strain fet3, active compounds read low 1.02 | S. cerevisiae deletion strains, locus YMR078C, strain ctf18, active compounds read low 0.984 | S. cerevisiae deletion strains, locus YMR125W, strain sto1, active compounds read low 0.986 | S. cerevisiae deletion strains, locus YMR129W, active compounds read low 1.02 | S. cerevisiae deletion strains, locus YMR205C, strain PFK2, active compounds read low 1.02 | S. cerevisiae deletion strains, locus YMR223W, strain ubp8, active compounds read low 0.94 | S. cerevisiae deletion strains, locus YMR231W, strain pep5, active compounds read low 1.02 | S. cerevisiae deletion strains, locus YMR263W, strain SAP30, active compounds read low 1.02 | S. cerevisiae deletion strains, locus YMR307W, strain GAS1, active compounds read low 0.945 | S. cerevisiae deletion strains, locus YNL067W, strain RPL9B, active compounds read low 1.02 | S. cerevisiae deletion strains, locus YNL071W, strain lat1, active compounds read low 1.03 | S. cerevisiae deletion strains, locus YNL128W, strain TEP1, active compounds read low 1.01 | S. cerevisiae deletion strains, locus YNL153C, strain GIM3, active compounds read low 1.04 | S. cerevisiae deletion strains, locus YNL209W, strain ssb2, active compounds read low 1.02 | S. cerevisiae deletion strains, locus YNL233W, strain BNI4, active compounds read low 1.02 | S. cerevisiae deletion strains, locus YNL248C, strain rpa49, active compounds read low 0.972 | S. cerevisiae deletion strains, locus YNL250W, strain rad50, active compounds read low 0.987 | S. cerevisiae deletion strains, locus YNL271C, strain bni1, active compounds read low 0.985 | S. cerevisiae deletion strains, locus YNL298W, strain CLA4, active compounds read low 0.94 | S. cerevisiae deletion strains, locus YNL307C, strain MCK1, active compounds read low 0.954 | S. cerevisiae deletion strains, locus YNL322C, strain KRE1 (second series), active compounds read low 1.02 | S. cerevisiae deletion strains, locus YNL322C, strain KRE1, active compounds read low 1 | S. cerevisiae deletion strains, locus YNR049C, strain mso1, active compounds read low 1.02 | S. cerevisiae deletion strains, locus YNR052C, strain pop2, active compounds read low 0.949 | S. cerevisiae deletion strains, locus YOL006C, strain TOP1, active compounds read low 0.988 | S. cerevisiae deletion strains, locus YOL012C, strain htz1 1.93 | S. cerevisiae deletion strains, locus YOL147C, strain pex11, active compounds read low 0.993 | S. cerevisiae deletion strains, locus YOR001W, strain rrp6, active compounds read low 1.03 | S. cerevisiae deletion strains, locus YOR061W, strain CKA2, active compounds read low 0.975 | S. cerevisiae deletion strains, locus YOR069W, strain VPS5, active compounds read low 0.99 | S. cerevisiae deletion strains, locus YOR070C, strain gyp1, active compounds read low 1.02 | S. cerevisiae deletion strains, locus YOR080W, strain dia2, active compounds read low 1.02 | S. cerevisiae deletion strains, locus YOR083W, strain WHI5, active compounds read low 0.992 | S. cerevisiae deletion strains, locus YOR106W, strain vam3, active compounds read low 0.998 | S. cerevisiae deletion strains, locus YOR136W, strain idh2, active compounds read low 0.978 | S. cerevisiae deletion strains, locus YOR144C, strain elg1, active compounds read low 0.987 | S. cerevisiae deletion strains, locus YOR265W, strain rbl2, active compounds read low 1.02 | S. cerevisiae deletion strains, locus YOR270C, strain vph1, active compounds read low 1.02 | S. cerevisiae deletion strains, locus YOR290C, strain snf2, active compounds read low 1.02 | S. cerevisiae deletion strains, locus YOR316C, strain cot1, active compounds read low 0.984 | S. cerevisiae deletion strains, locus YPL051W, strain arl3, active compounds read low 1 | S. cerevisiae deletion strains, locus YPL055C, strain LGE1, active compounds read low 1.04 | S. cerevisiae deletion strains, locus YPL078C, strain atp4, active compounds read low 0.982 | S. cerevisiae deletion strains, locus YPL106C, strain sse1, active compounds read low 1.06 | S. cerevisiae deletion strains, locus YPL240C, strain hsp82, active compounds read low 1.02 | S. cerevisiae deletion strains, locus YPL241C, strain CIN2, active compounds read low 0.998 | S. cerevisiae deletion strains, locus YPR119W, strain clb2, active compounds read low 1 | S. cerevisiae deletion strains, locus YPR141C, strain kar3, active compounds read low 0.993 | S. cerevisiae deletion strains, locus YPR163C, strain tif3, active compounds read low 0.993 | S. cerevisiae deletion strains, locus YPR167C, strain met16, active compounds read low 0.99 | S. cerevisiae deletion strains, strain wtn01, active compounds read low 0.992 | S. cerevisiae strains, strain wild type, active compounds read low 0.999
